# Source: PubChem BioAssay (Broad Institute)
# Shown are actives, neighbours in structure and some others; about 6.8% of the full set was active somewhere.
# Pf Dd2 inh: inhibitors of Plasmodium falciparum Dd2 growth; AID 1159554; 2.3% of 94,000 active; P. falciparum Dd2 growth, SYBR Green, 72 h; hits give low values; activity change, % at 10 µM; in the data active = activity change below about -80%; inconclusive = no clear call, values can overlap the other calls
# C diff growth: blocks growth of Clostridium difficile. Clostridium difficile clinical isolate growth, OD600, 24 h; hits give low values. growth activity, negative = inhibition, % at 16 µg/mL (by protocol). 0.25% of 86,000 active. AID 1259249;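 active = mean growth activity at or below -80% and every replicate also at or below -80%; inconclusive = mean at or below -80% but some replicate above -80%; inactive = mean growth activity above -80%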;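 also: 0% = DMSO wells and -100% = levofloxacin 16 µg/mL wells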
# T cruzi growth-1: blocks T. cruzi growth in NIH3T3 culture; inhibition, % at 8.34 µM; 5.9% of 77,000 active; T. cruzi beta-gal in NIH3T3, GalScreen luminescence, 90 h; AID 624255;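 active = mean inhibition above about 93%, with at least 55% of replicates each passing it, limit read from the data, passing the limit was not always enough; inconclusive = only one of those two conditions holds; inactive = neither condition holds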
# T cruzi growth-2: inhibitors of T. cruzi proliferation; 72% of 5,600 active; shares compounds with T cruzi growth-1; inhibition, % at 8.35 µM; T. cruzi beta-gal in NIH3T3, GalScreen luminescence, 90 h; AID 651739;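 active = mean replicate inhibition above about 95% and at least 55% of replicates individually reaching it, limit read from the data; inconclusive = only one of the two criteria is met; inactive = neither criterion is met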
# T cruzi growth-3: Trypanosoma cruzi proliferation inhibition; shares compounds with T cruzi growth-1; T. cruzi beta-gal in NIH3T3, GalScreen luminescence, 90 h; inhibition, % at 2.09 µM; AID 651740; 21% of 5,600 active;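 active = mean inhibition above about 95%, with at least 55% of replicates also reaching it, limit read from the data; inconclusive = meets just one of the two conditions; inactive = meets neither condition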;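 also: plate controls were neutral control median for no effect and positive control median for full effect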
# 3T3 cytotox: NIH/3T3 (mouse) viability loss. shares compounds with T cruzi growth-1. NIH/3T3 viability, CellTiter-Glo ATP luminescence, 90 h. cytotoxicity (signal decrease), % at 8.35 µM. 14% of 5,600 active. AID 651742;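 active = mean signal decrease across replicates above about 35% based on untreated-well scatter, with enough replicates individually passing, limit read from the data; inconclusive = no rule stated though some were filed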;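 also: 0% = median of neutral control wells and 100% = median of positive control wells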
# NIH3T3 tox 2: kills mouse NIH/3T3 fibroblasts; shares compounds with T cruzi growth-1; NIH/3T3 viability, CellTiter-Glo ATP luminescence, 90 h; inhibition, % at 24.9 µM; 56% of 5,600 active; AID 651744;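 active = mean loss of cell viability signal at or above a set limit, and enough replicates individually reaching it; inconclusive = meets only the mean limit or only the replicate share; inactive = meets neither condition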;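 also: 0% = median of neutral control wells and 100% = median of positive control wells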
# Active calls of the source: *; ? = inconclusive; nt = no result given.
SMILES,Pf Dd2 inh,C diff growth,T cruzi growth-1,T cruzi growth-2,T cruzi growth-3,3T3 cytotox,NIH3T3 tox 2
N#C[C@H]1[C@@H](c2ccc(C#Cc3ccccc3F)cc2)[C@H](CO)N1C(=O)C1CC1,-35,-16,95,nt,nt,nt,nt
O=C(Nc1ccc(F)cc1)N1CCCCN2[C@@H](CO)[C@@H](c3ccc(C#CC4CC4)cc3)[C@@H]2C1,-53,52,97*,98*,107*,119*,106*
Cc1ccccc1-c1ccc2c(c1)O[C@H](CN(C)Cc1ccncc1)[C@@H](C)CN([C@H](C)CO)S2(=O)=O,-68,5,94,nt,nt,nt,nt
COc1ccc(NC(=O)Nc2ccc3c(c2)C(=O)N([C@@H](C)CO)C[C@@H](C)[C@@H](CN(C)C(=O)Nc2cccc4ccccc24)OCCCC[C@@H](C)O3)cc1,-70,6,?,103*,74,6,-9
C[C@H]1CN([C@@H](C)CO)C(=O)c2cc(/C=C/c3ccccc3)cnc2O[C@H]1CN(C)C(=O)c1cccc(F)c1,-62,-3,107,nt,nt,nt,nt
COc1ccc2c3c([nH]c2c1)[C@@H](CO)N(C(=O)C1CCC1)CC31CN(C(=O)c2ccccn2)C1,-78,-5,nt,nt,nt,nt,nt
CC(C)NC(=O)Nc1ccc2c(c1)C(=O)N([C@@H](C)CO)C[C@H](C)[C@H](CN(C)Cc1ccc(C(=O)O)cc1)OCCCC[C@@H](C)O2,3,9,22,nt,nt,nt,nt
Cc1ccc(-c2ccc([C@H]3[C@H](CO)N4CCCCN(S(=O)(=O)c5cccc(C)c5)C[C@@H]34)cc2)cc1,-49,50,55,nt,nt,nt,nt
CC(C)C#Cc1ccc([C@@H]2[C@H]3CN(C(=O)c4ccc5c(c4)OCO5)CCCCN3[C@H]2CO)cc1,-8,5,39,nt,nt,nt,nt
C[C@@H]1CCCCO[C@H](CN(C)S(=O)(=O)c2ccc(Cl)cc2)[C@@H](C)CN([C@@H](C)CO)C(=O)c2cc(NS(=O)(=O)c3ccc(Cl)cc3)ccc2O1,-69,-10,nt,nt,nt,nt,nt
CC(C)C#Cc1cnc2c(c1)C(=O)N([C@@H](C)CO)C[C@@H](C)[C@H](CN(C)Cc1ccc3c(c1)OCO3)O2,-32,-3,27,nt,nt,nt,nt
O=C(Nc1ccccc1F)N[C@@H]1CC[C@@H](CCNS(=O)(=O)c2ccccc2)O[C@H]1CO,-1,-2,-19,nt,nt,nt,nt
Cc1cccc(S(=O)(=O)N2CCCCN3[C@@H](CO)[C@H](c4ccc(-c5ccncc5)cc4)[C@@H]3C2)c1,-21,-8,98*,107*,65,29,46*
COc1ccc(S(=O)(=O)N(C)C[C@@H]2Oc3ccc(NC(=O)Cc4cn(C)c5ccccc45)cc3C(=O)N([C@H](C)CO)C[C@@H]2C)cc1,-85*,-6,101*,97*,20,10,63*
O=C(NC1Cc2ccccc2C1)[C@H]1[C@H](CO)[C@H]2Cn3c(cccc3=O)[C@H]2N1C(=O)C1CC1,6,-1,55,nt,nt,nt,nt
COc1ccc(C#Cc2ccc3c(c2)[C@@H]2[C@@H](CCN2C(C)=O)[C@H](CO)N3)cc1,-36,-6,nt,nt,nt,nt,nt
Cc1ccc(S(=O)(=O)N(C)C[C@H]2OCCCC[C@H](C)Oc3ccc(NS(=O)(=O)c4ccc(Cl)cc4)cc3C(=O)N([C@H](C)CO)C[C@@H]2C)cc1,-16,9,97*,100*,119*,17,11
Cc1noc(C)c1NC(=O)N(C)C[C@@H]1Oc2c(NS(=O)(=O)c3c(C)noc3C)cccc2C(=O)N([C@H](C)CO)C[C@@H]1C,25,6,102*,102*,10,13,-3
COc1ccc(S(=O)(=O)N2CC[C@@H]3[C@H]2c2cc(-c4ccccc4F)ccc2N[C@@H]3CO)cc1,-4,-7,60,nt,nt,nt,nt
C[C@@H]1CCCCO[C@H](CN(C)C(=O)Nc2ccccc2)[C@@H](C)CN([C@H](C)CO)C(=O)c2cc(NC(=O)Nc3ccc(C(F)(F)F)cc3)ccc2O1,-24,0,nt,nt,nt,nt,nt
COc1ccc(NC(=O)N(C)C[C@H]2Oc3ncc(-c4ccc(C#N)cc4)cc3C(=O)N([C@@H](C)CO)C[C@@H]2C)cc1,-12,1,nt,nt,nt,nt,nt
C[C@@H]1CN([C@H](C)CO)C(=O)Cc2cc(NC(=O)Nc3ccccc3)ccc2O[C@H]1CN(C)S(=O)(=O)c1cccs1,15,-4,12,nt,nt,nt,nt
C[C@@H]1CN([C@@H](C)CO)C(=O)c2cc(NC(=O)C3CCCCC3)ccc2O[C@@H](C)CCCCO[C@H]1CN(C)Cc1ccc(Cl)c(Cl)c1,-80,12,88,nt,nt,nt,nt
CC=Cc1ccc2n(c1=O)C[C@@H]1[C@@H](CO)[C@H](C(=O)Nc3ccc(-c4ccccc4)cc3)N(CCC)[C@H]21 (mixture of isomers),-38,9,103*,100*,68,7,106*
COc1cccc(C#Cc2ccc([C@@H]3[C@H](CO)N4C(=O)CN(C(=O)c5ccccc5)C[C@@H]34)cc2)c1,-16,-2,nt,nt,nt,nt,nt
SMILES,Pf Dd2 inh,C diff growth,T cruzi growth-1,T cruzi growth-2,T cruzi growth-3,3T3 cytotox,NIH3T3 tox 2
C[C@@H]1CCCCO[C@H](CN(C)C(=O)c2ccccc2)[C@H](C)CN([C@@H](C)CO)C(=O)c2cc(NC(=O)Nc3ccc(C(F)(F)F)cc3)ccc2O1,-61,0,?,101*,112*,20,48*
O=C(c1ccc(F)cc1)N1CCCCN2[C@H](CO)[C@@H](c3ccc(/C=C/c4ccccc4)cc3)[C@H]2C1,-23,48,108*,103*,78,21,104*
Cc1ccc(S(=O)(=O)N(C)C[C@H]2OCCCC[C@@H](C)Oc3ccc(NC(=O)C4CCCCC4)cc3C(=O)N([C@H](C)CO)C[C@@H]2C)cc1,-55,-1,0,nt,nt,nt,nt
C[C@H](CO)N1C[C@H](C)[C@@H](CN(C)S(C)(=O)=O)Oc2ncc(C#Cc3ccccc3F)cc2C1=O,7,-5,-8,nt,nt,nt,nt
CC(C)NC(=O)N(C)C[C@H]1Oc2c(NC(=O)Nc3ccc(C(F)(F)F)cc3)cccc2C(=O)N([C@@H](C)CO)C[C@H]1C,-67,25,-2,nt,nt,nt,nt
C[C@@H]1CN([C@@H](C)CO)C(=O)c2cc(C#Cc3ccccc3F)cnc2O[C@H]1CN(C)C(=O)C1CCCCC1,-33,-23,nt,nt,nt,nt,nt
CC(C)C#Cc1ccc([C@H]2[C@@H](CO)N3CCCCN(S(=O)(=O)Cc4ccccc4)C[C@@H]23)cc1,5,-8,109*,108*,65,27,12
CN(C)C(=O)c1ccc(-c2ccc([C@H]3[C@@H](CO)N4CCCCN(Cc5cccnc5)C[C@H]34)cc2)cc1,-7,8,?,104*,91,3,-7
